HP1b chromo inh: HTS for Inhibitors of HP1-beta Chromodomain Interactions with Methylated Histone Tails; Chromobox protein homolog 1 (Homo sapiens), P83916; AlphaScreen HP1-beta / biotin-H3K9me3 peptide binding; Potency, µM (series often up to 114 µM), for the others: top-dose activity change, negative = inhibition, actives largely listed as inhibitors; hit rate 0.56% among 390,000; AID 540317, 2011; note: nearly all actives have a fitted effect of over 70% in size
Target sequence (P83916 whole entry, looked up): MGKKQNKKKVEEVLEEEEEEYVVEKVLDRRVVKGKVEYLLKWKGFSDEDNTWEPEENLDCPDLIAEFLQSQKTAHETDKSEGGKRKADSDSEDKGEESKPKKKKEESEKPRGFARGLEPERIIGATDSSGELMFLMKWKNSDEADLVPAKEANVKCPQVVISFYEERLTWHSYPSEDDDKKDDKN
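HP1-beta protein (50 nM final) preincubated 30 min at room temperature with biotinylated H3(1-18)K9me3 peptide (50 nM) in PBS pH 7.4, 0.01% Tween-20, then compound added for 30 min. AlphaScreen streptavidin donor/nickel chelate acceptor beads (10 ug/mL final), 30 min dark, luminescence read.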
Sfp inh: qHTS Assay for Inhibitors of Bacillus subtilis Sfp phosphopantetheinyl transferase (PPTase); 4'-phosphopantetheinyl transferase ffp (Bacillus subtilis), Q9F4F7; Biochemical Sfp PPTase activity, qHTS; Potency, µM, inactives show largest response in the series, negative = inhibition, hits mostly inhibitors; hit rate 3.5% among 310,000; AID 1490, 2009;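 note: the enzyme is Sfp with the accession as filed and its product quenches rhodamine fluorescence; 0% = enzyme reaction without inhibitor and -100% = no enzyme wells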
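Compounds were incubated with enzyme (final 15 nM) for 15 min at room temperature before substrate addition started the reaction. Fluorescence at 525 nm excitation, 598 nm emission was recorded immediately and after 30 minutes.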
G9a inh: qHTS Assay for Inhibitors of Histone Lysine Methyltransferase G9a. Potency, µM (highest dose often 102 µM), inactives show top-dose activity, negative = inhibition, hits mostly inhibitors. AID 504332, 2011. hit rate 8.8% among 350,000. G9a H3K9 monomethylation, AlphaScreen, 2 h; note: % is set by controls: 0 for no effect and ±100 for the full control effect; nearly all actives have a fitted effect of over 75% in size
Target sequence (Q96KQ7 913-1193 limits assumed): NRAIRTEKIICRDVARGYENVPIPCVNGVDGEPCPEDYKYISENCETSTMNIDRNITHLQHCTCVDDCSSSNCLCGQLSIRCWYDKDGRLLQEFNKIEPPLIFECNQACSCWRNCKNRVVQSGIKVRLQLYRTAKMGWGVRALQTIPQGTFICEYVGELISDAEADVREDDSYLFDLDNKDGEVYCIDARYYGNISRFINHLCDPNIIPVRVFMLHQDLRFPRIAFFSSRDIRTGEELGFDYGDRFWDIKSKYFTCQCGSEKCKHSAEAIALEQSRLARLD
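Enzyme 20 nM + cpd, 15 min RT; add b-H3K9 pep 500 nM / SAM 20 uM; 2 h RT; anti-H3K9me1 Ab 0.5 ug/mL + SA donor / anti-rabbit acceptor beads 20 ug/mL each, 10 min; AlphaScreen read.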
JMJD2A Tudor: qHTS Assay for Inhibitors of JMJD2A-Tudor Domain; AlphaScreen JMJD2A-Tudor / H3K4me3 peptide binding; Potency, µM (top dose mostly 114 µM), for inactives: at the top dose activity change, negative = inhibition, usual class: inhibitors; hit rate 4.4% among 390,000; Lysine-specific demethylase 4A (Homo sapiens), O75164; note: % is set by controls: 0 for no effect and ±100 for the full control effect; nearly all actives have a fitted effect of over 50% in size
BAZ2B block: qHTS Assay for Inhibitors of BAZ2B; Potency, µM (highest dose often 114 µM), for inactives: top-dose activity change, negative = inhibition, actives largely listed as inhibitors; AID 504333, 2011; hit rate 4.4% among 360,000; AlphaScreen BAZ2B-H3K14Ac peptide displacement; Bromodomain adjacent to zinc finger domain protein 2B (Homo sapiens), Q9UIF8; note: % is set by controls: 0 for no effect and ±100 for the full control effect; nearly all actives have a fitted effect of over 60% in size
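BAZ2B (50 nM) with biotin-H3(5-23)K14Ac peptide (50 nM) in PBS pH 7.4, 0.01% Tween-20, preformed 30 min, then compound 30 min at room temperature; top concentration 110uM. AlphaScreen streptavidin donor/nickel chelate acceptor beads (10 ug/mL final), 20 min dark, signal read.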
PLK1 PBD inh: qHTS for Inhibitors of PLK1-PDB (polo-like kinase 1 - polo-box domain): Primary Screen; Serine/threonine-protein kinase PLK1 (Homo sapiens), P53350; Plk1 PBD binding of FITC phosphopeptide, fluorescence polarization; Potency, µM, for the others: max response, negative = inhibition, actives largely listed as inhibitors; hit rate 2.8% among 360,000; AID 720504, 2013; note: series mostly up to about 57 µM; % is set by controls: 0 for no effect and ±100 for the full control effect; nearly all actives have a fitted effect of over 65% in size
* = called active by the depositor; ? = inconclusive; · = no result shown; [ ] = dose if it differs, or a comment. Most compounds without a hit are left out; they make up all but 12% or so of the library. Calls come from the whole dose curve; as a rule, active = well fitted curve in the direction sought with a large enough effect; inconclusive = small, poorly fitted or top-dose-only effect, or another doubt; inactive = no such curve, though single readings can be large; an effect the other way counts as inactive or inconclusive. Potency is the fitted concentration of half-maximal effect.

SMILES | HP1b chromo inh | Sfp inh | G9a inh | JMJD2A Tudor | BAZ2B block | PLK1 PBD inh
Cc1ccc2nc(N3C(=O)C(O)=C(C(=O)c4ccco4)C3c3cccs3)sc2c1 (centres undefined) | -21.4% | ? | 25.1µM* | 17.8µM* | 44.7µM* | 26.7µM*
NC(CS)C(=O)O (centres undefined) | · | 17.8µM* | 15.8µM* | · | · | ·
Cn1c(=O)c(C(=O)NCC2CCCO2)c(O)c2ccccc21 (centres undefined) | 9.0% | 23.6% | -39.3% | 28.2µM* | -25.6% | 1.9%
CN(C)CCNC(=O)COc1ccc(Cl)cc1Cl | 16.7% | -4.7% | 50.1µM* | ? | 1.4% | 1.0%
CN(C1CCS(=O)(=O)C1)S(=O)(=O)c1ccccc1 (centres undefined) | 14.0% | 11.2µM* | · | -2.1% | -9.1% | 1.5%
NNC(=O)CN1CCCc2ccccc21 | -12.3% | 9.7% | 2.7% | 3.0%[11.4 µM] | -18.7% | ?
O=C(c1ccc(F)cc1)N1CCN(c2ccc([N+](=O)[O-])cc2-n2cccc2)CC1 | -37.3% | 8.4% | 50.1µM* | ? | ? | 6.0%
CC(OC(=O)c1cccs1)C(=O)Nc1nc(-c2ccccc2)cs1 (centres undefined) | 24.7% | 10.2% | 79.4µM* | 5.0% | 3.4% | 2.6%
COc1ccc(NC(=O)C2CC(=O)OC23CCOC(C)(C)C3)cc1 (centres undefined) | 26.4% | -2.2% | ? | -4.0% | 12.7% | -0.4%
C=CCN(c1ccc(C(=O)Nc2cccc(C)c2)cc1)S(C)(=O)=O | -10.9% | 7.5% | -8.4% | -14.6% | -2.5% | -16.8%
COc1cc(/C=N/Nc2ccccc2C(F)(F)F)ccc1O | ? | -5.2% | · | 56.2µM* | -35.4% | ?
CCc1ccc(C2=NN(CCC(=O)NCCc3ccccc3)C(=O)CC2)cc1 | 25.3% | · | 5.4%[59 µM] | 0.0% | -1.3% | ·
O=c1cc(CN2CCN(S(=O)(=O)c3ccccc3[N+](=O)[O-])CC2)nc2sccn12 | 44.9% | 4.3% | 39.8µM* | -7.1% | · | -6.9%
O=c1oc2c(CN3CCCCC3)c(O)ccc2cc1-c1nc2ccccc2[nH]1 | 44.1% | 9.3% | 13.6%[12.7 µM] | -2.6% | 9.4% | 26.7µM*
Cc1ccc(N/N=C/c2ccc(N3CCOCC3)cc2)cc1C | 79.4µM* | ? | 2.51µM* | 39.8µM* | ? | -13.9%
Cc1nc(C)c(C(=O)OCC(=O)NCCc2ccc(F)cc2)s1 | 16.5% | · | 39.8µM* | -18.0% | 7.4% | -17.1%
CCOC(=O)C(=NCC1CCCO1)NNc1cc(Cl)ccc1Cl (centres undefined) | 1.7% | -12.9% | 35.5µM* | ? | ? | -15.5%
COc1cc(CNn2cn[nH]c2=S)cc(Cl)c1OCc1ccc(F)cc1 | 17.7% | -4.2% | 5.62µM* | -18.8% | 1.1% | 0.7%
Cc1nc(C)c(C(=O)C2=C(O)C(=O)N(CCN(C)C)C2c2ccco2)s1 (centres undefined) | 23.7% | 0.7% | · | -12.1% | -2.7% | -9.2%
COc1ccc(C2/C(=C(\O)c3ccc4c(c3)OCCO4)C(=O)C(=O)N2Cc2cccnc2)cc1OC (centres undefined) | 8.6% | 4.2% | ? | -22.8% | -29.9% | -7.0%
CCc1ccc(-n2nc(CO)c(C(=O)NC)n2)cc1 | 19.4% | · | 8.4%[59 µM] | -7.2% | -0.8% | ·
COc1ccc(-c2nc3cnc(N4CCOCC4)nc3n(Cc3cccs3)c2=O)cc1 | · | 9.1% | 2.5%[0.501 µM] | · | · | ·
Cc1ccc(/C=N/N2CCN(Cc3cccc4ccccc34)CC2)o1 | ? | ? | 44.7µM* | 50.1µM* | 50.1µM* | -15.8%
O=C(Nc1cccc(F)c1)N1CC[C@@]2(CCCN(C(=O)c3ccncc3)C2)C1 | · | 13.6% | -29.3%[12.7 µM] | · | · | ·
COc1ccc(/C=C2/SC(=S)N(n3c(C)ccc3C)C2=O)cc1 | ? | -4.1% | 15.8µM* | 35.5µM* | 10µM* | -4.5%
SMILES | HP1b chromo inh | Sfp inh | G9a inh | JMJD2A Tudor | BAZ2B block | PLK1 PBD inh
Cc1cc(NC2CCCCC2)nc2ccccc12 | 68.2% | 16.2% | 21.1% | 4.8% | 2.9% | -2.2%
CC1CCN(S(=O)(=O)c2ccc3c(c2)c(=O)c(C(=O)NCCc2ccccc2)cn3C)CC1 | 22.2% | · | 6.7%[59 µM] | -7.3% | · | ·
CCN(Cc1ccncc1)C(=O)CC1C(=O)NCCN1Cc1ccc(F)c(F)c1 (centres undefined) | 70.1% | 79.4µM* | ? | -9.7% | -28.7% | -14.0%
O=C(NC(=S)Nc1cccc(Cl)c1N1CCCCC1)c1ccco1 | -12.5% | 15.9% | -43.9% | -32.5% | ? | -4.8%
CCc1cc2c(=O)c(-c3nc4ccccc4[nH]3)coc2c(CN2CCCCC2C)c1O (centres undefined) | 50.2% | 1.3% | · | -32.4% | -13.4% | -7.8%
COc1ccc(Cl)cc1NC(=O)c1cc(C)nn1-c1ccccc1 | 60.1% | · | 2.2%[59 µM] | 5.1% | ? | ·
Cc1cc(C)c2oc(-c3ccc(C)c(NC(=S)NC(=O)/C=C/c4ccco4)c3)nc2c1 | 5.6% | 39.8µM* | -44.0%[59 µM] | -29.0% | -29.5% | -17.4%
COc1cc(C#Cc2c(-c3cncn3C)n(C)c3ccc(-c4ccc(OC)c(OC)c4)cc23)cc(OC)c1 | -8.7% | · | -3.5%[0.501 µM] | 44.7µM* | ? | -3.0%
ON=Cc1cccn1-c1ccccc1 | -10.3% | 8.1% | -36.3%[59 µM] | -33.1% | 50.1µM* | -2.8%
COC(=O)C1=C(CSc2nccn2C)NC(=O)NC1c1cc(C)ccc1C (centres undefined) | 22.4% | -16.4% | -34.7%[59 µM] | -13.5% | -10.9% | -1.7%
Nc1ccc2nn(-c3cc([N+](=O)[O-])ccc3O)nc2c1 | 26.1% | -5.8% | 39.8µM* | -11.6% | -8.8% | -8.9%
CC(C)c1ccc(NC(=O)C2(C)Cc3c(-c4ccc5c(c4)OCO5)ccnc3O2)cc1 (centres undefined) | · | · | · | · | · | -7.6%
CC(OC(=O)CCOc1ccccc1)C(=O)NC1CC1 (centres undefined) | 32.1% | · | 14.0%[0.501 µM] | -2.8% | -3.8% | -2.6%
O=C(N/N=C1/C[C@@H](O)[C@@H](O)[C@@H]2[C@@H]3C(=O)N(Cc4ccccc4)C(=O)[C@H]3CC[C@H]12)OCc1ccccc1 | · | 13.4% | · | · | · | ·
COc1ccc(C(=O)N/C(=C\c2ccccc2)C(=O)NCCCn2ccnc2)cc1 | 21.9% | 1.2% | 1.2% | 13.4% | 6.1% | 4.8%
Cc1ccc(-c2cc(C(F)(F)F)n3nc(C(=O)Nc4sc5c(c4C#N)CCC(C)C5)cc3n2)cc1 (centres undefined) | 16.3% | · | -4.4%[59 µM] | -12.7% | -14.4% | ·
Cc1cccc(NC2=C(C#N)C(=O)NC3(CCCC3)S2)c1 | 46.0% | 17.8µM* | ? | -2.9% | -17.7% | 6.6%

Source: PubChem (National Center for Advancing Translational Sciences (NCATS))
